# Sampled rows, rich in hits. Any-hit rate of the full collection: about 32%.
# PostGolgi ctrl = growth of the yeast control strain, post-Golgi counter-screen; AID 738; 5% of 98,000 active; efflux-deficient yeast background strain, growth absorbance A615, 16 h; inhibition, % at 10 µM
# CYP2C9 inhib = blocks human cytochrome P450 2C9; P11712; CYP2C9 Supersomes, luciferin-H conversion, luminescence; inhibition, % at 5 µM; 20% of 96,000 active; AID 777;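 active means blocking of liver enzyme CYP2C9 beyond about 50% at 5 µM, limit read from the data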
# Target sequence (P11712 whole entry, looked up): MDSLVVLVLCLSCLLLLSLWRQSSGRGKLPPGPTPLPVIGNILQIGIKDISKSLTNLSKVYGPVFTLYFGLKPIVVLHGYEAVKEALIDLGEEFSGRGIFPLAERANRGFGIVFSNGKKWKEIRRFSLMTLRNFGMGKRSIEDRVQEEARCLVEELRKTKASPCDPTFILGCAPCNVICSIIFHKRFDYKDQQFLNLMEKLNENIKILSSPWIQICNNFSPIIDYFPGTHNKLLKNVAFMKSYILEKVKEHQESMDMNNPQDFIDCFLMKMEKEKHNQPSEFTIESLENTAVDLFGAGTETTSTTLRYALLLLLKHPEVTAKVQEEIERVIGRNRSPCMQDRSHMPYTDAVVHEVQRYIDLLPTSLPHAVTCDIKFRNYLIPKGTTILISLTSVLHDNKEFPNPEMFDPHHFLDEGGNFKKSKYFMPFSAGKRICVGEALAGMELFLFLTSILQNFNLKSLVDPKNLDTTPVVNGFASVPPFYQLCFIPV
# CYP2C19 inhib = human CYP2C19 inhibition. inhibition, % at 5 µM. P33261. CYP2C19 Supersomes, luciferin-H EGE luminescence, 30 min. 21% of 96,000 active;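 active means CYP2C19 inhibition above a set limit at 5 µM in the primary screen, cut at about 50% in these data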;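 further: plate controls were negative control wells for no effect and 2.5 mM tranylcypromine positive control for full effect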
# CYP2C9 act = increases human cytochrome P450 2C9 activity; P11712; recombinant CYP2C9, luciferin-H conversion, luminescence; hits give high values; factor 1 = untreated enzyme, 0 = blocked; activation factor at 5 µM; 1.4% of 96,000 active; AID 1024;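 active means activation factor of 2 or more for CYP2C9 at a 5 µM dose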;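 further: 0 = sulfaphenazole-blocked wells and 1 = vehicle-only wells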
# CYP2C19 activ = cytochrome P450 2C19 (human) activation. P33261. recombinant CYP2C19, luciferin-H EGE luminescence; hits give high values; 0 = fully inhibited enzyme, 1 = untreated enzyme. activation factor at 5 µM. 96,000 tested, under 10 active. AID 1025;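 active means activation factor of at least 2 at 5 µM in the primary screen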;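 further: 0 = wells with 2.5 mM tranylcypromine and 1 = vehicle-only wells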
# PostGolgi yeast = growth inhibition of a yeast mutant, post-Golgi transport screen | inhibition, % at 10 µM | post-Golgi transport phenotypic cell assay | 0.9% of 98,000 active;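 further: yeast cells grown in 1536-well plates; yeast grown about 18 h at 30C before absorbance read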
# The depositor's hits bear a star; . = not tested or not shown; ! = a repeat was not active. Unless noted, no stated cut-off is given here; in the data, active means inhibition above about 30%; inactive means the rest.
SMILES,PostGolgi ctrl,CYP2C9 inhib,CYP2C19 inhib,CYP2C9 act,CYP2C19 activ,PostGolgi yeast
CCC(=S)/C=C1\Sc2ccccc2N1CCCS(=O)(=O)O,7,2,-17,1,1.2,9
Cc1ccc(-n2nnnc2SC(C)C(N)=O)c(C)c1 (configuration not stated),6,-19,16,1.2,0.8,14
COC(=O)c1ccc(-c2nc(-c3ccc(Br)o3)no2)cc1,5,29,19,0.7,0.8,-4
Cc1ccc(C)c(NC(=O)CSc2nnc(-c3ccccc3C)o2)c1,21,14,42,0.9,0.6,0
CC(C)=CCSc1nnc(CCNC(=O)OC(C)(C)C)o1,13,36,66*,0.6,0.3,-3
O=C(NCc1ccco1)C1CCN(C(=O)c2cc3sccc3n2Cc2ccc(Cl)cc2)CC1,25,77*,65*,0.2,0.4,1
O=C(COC(=O)c1cc(S(=O)(=O)N2CCOCC2)c(Cl)cc1Cl)Nc1ncc(C(F)(F)F)cc1Cl,8,6,3,0.9,1,1
Cc1cccc(C)c1NC(=O)Cn1cnc2c(=O)n(C)c(=O)n(C)c21,6,-6,-5,1.1,1.1,2
O=C(NCc1ccc2c(c1)OCO2)c1cccc(Cl)c1,2,35,98*,0.6,0,-2
CC(NC(=O)COC(=O)Cc1ccsc1)C1CC2CCC1C2 (configuration not stated),-5,36,92*,0.6,0.1,0
CCc1ccc(OCC(=O)NNC(=O)CSc2ncnc3sc(C)c(C)c23)cc1,-7,-13,8,1.1,0.9,-21
Cn1cc(Br)c(C(=O)NC2CCCCC2)n1,-4,-28,26,1.3,0.7,-8
CCOc1ccc(NC(=O)C2CC(=O)N(c3cc(C)cc(C)c3)C2)cc1 (configuration not stated),-1,-72,23,1.7,0.8,4
CCOC(=O)c1cc(Br)c(=O)n2ccccc12,12,13,14,0.9,0.9,-3
CC(=O)c1ccc2c3c(ccc(O)c13)CC2,0,-142,32,2.4*,0.7,-7
O=C(O)CSc1nnc(-c2ccncc2)n1-c1ccc(Cl)cc1,0,51*,9,0.5,0.9,-5
Cc1ccc(-n2c(O)c(/C=N/n3cnnc3)c3ccccc3c2=O)cc1,34*!,91*,8,0.1,0.9,3
O=C1C2C(c3ccccc3)C=CC(c3ccccc3)C2C(=O)N1C1CCCCC1 (configuration not stated),3,80*,-18,0.2,1.2,-2
CCOC(=O)c1sc(Nc2ccc(C)cc2C)nc1C,52*,88*,17,0.1,0.8,4
c1ccc(Cn2c(CNc3nc4ccccc4n3CCN3CCOCC3)nc3ccccc32)cc1,8,91*,90*,0.1,0.1,5
CS(=O)(=O)N1CCN(c2ccc([N+](=O)[O-])c(NCCN3CCOCC3)c2)CC1,-2,3,9,1,0.9,-3
CCCCC1CC(C)(C(=O)CSc2nc3ccccc3s2)OC1=O (configuration not stated),16,78*,4,0.2,1,-3
O=C1NC(Cc2c[nH]c3ccccc23)C(=O)N1CCOc1ccc(F)cc1 (configuration not stated),8,71*,74*,0.3,0.3,-1
COc1ccc(OC(=O)c2ccc3nsnc3c2)cc1,-5,0,11,1,0.9,3
CS(=O)(=O)c1nc2ccccc2n1Cc1ccccc1,6,11,45,0.9,0.6,-9
SMILES,PostGolgi ctrl,CYP2C9 inhib,CYP2C19 inhib,CYP2C9 act,CYP2C19 activ,PostGolgi yeast
O=C(Oc1ccc2c(=O)c(Oc3ccc4ccccc4c3)coc2c1)c1ccco1,30,-54,24,1.5,0.8,2
N=c1c2c3c(sc2nc2n1CCCCC2)CCCCC3,6,44,16,0.6,0.8,-1
CCCOc1ccc(OCCOCCN2CCc3ccccc3C2)cc1,0,25,52*,0.8,0.5,-8
O=c1c2ccccc2nc2n1C(CSCc1ccc(Cl)cc1Cl)CS2 (configuration not stated),14,22,64*,0.8,0.4,-4
C=CCn1c(CNc2ccccc2)nnc1SCC(=O)N/N=C/c1ccc(O)cc1O,-2,10,48,0.9,0.5,2
COc1ccc(CCNC(=O)CN(c2ccccc2OC)S(C)(=O)=O)cc1,-3,97*,93*,0,0.1,6
CCOC(=O)c1sc(NS(=O)(=O)c2ccccc2Cl)nc1C,13,96*,52*,0,0.5,-1
Cc1ncsc1CCSc1nc2ccccc2c(=O)n1C,14,68*,77*,0.3,0.2,23
CN1C(=O)CC(C(=O)Nc2ccc(F)cc2)SC1=Nc1ccc2c(c1)OCO2 (configuration not stated),21,99*,58*,0,0.4,0
C#CCSc1nncn1C(=O)/C=C/c1ccccc1,-5,2,-11,1,1.1,22
CCn1c(SCC(=O)N2CCc3ccccc32)nnc1-c1ccco1,7,33,51*,0.7,0.5,5
O=C1CC(C(=O)Nc2ccccc2)N=C(N2CCCCC2)N1 (configuration not stated),31*,-4,-2,1,1,6
O=C(NCCCn1ccnc1)Nc1ccc(Cl)c(Cl)c1,8,100*,76*,0,0.2,-2
CCSc1nnc(-c2ccncc2)n1Cc1ccccc1,1,-21,14,1.2,0.9,3
O=C(CSc1ncnc2c1cnn2-c1ccccc1)Nc1ccccc1,23,-12,-15,1.1,1.1,-4
Cc1cc(C(=O)Nc2sc3c(c2C#N)CCCC3)no1,2,.,.,.,.,-7
O=C(NCc1ccc2c(c1)OCO2)c1ccc(CN2CCOCC2)cc1,33*,9,2,0.9,1,4
COc1ccc(C)cc1NC(=O)C(C)N(c1ccc(C)cc1)S(C)(=O)=O (configuration not stated),15,56*,44,0.4,0.6,-3
CCN1CCN(C(=O)Nc2cccc(C(F)(F)F)c2)CC1,31*,-1,4,1,1,5
Cc1cc(Cl)ccc1OCC(=O)NCCCN1CCOCC1,10,-1,42,1,0.6,5
Cc1occc1C(=O)N1CCN(c2ccc(Cl)c(Cl)c2)CC1,18,83*,98*,0.2,0,12
CCN(CC)CCNC(=O)C1c2ccccc2C(=O)N(CCOC)C1c1ccc(F)cc1 (configuration not stated),1,-29,-33,1.3,1.3,-12
Cc1ccc(N2CCN(C(=O)N3CCCC3)CC2)cc1Cl,-1,32,34,0.7,0.7,2

# High-throughput results (PubChem)
